Results on 18 compounds are retold here after PubChem BioAssay.

Activity calls are given as the source filed them.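 How the source made its calls: active means normalized viability below 100% at a tested concentration; inactive means the rest.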

One assay in a line: drug combination growth inhibition, ovarian cancer – cell-based, oncology-focused library, rucaparib conditional, profiling panel (AID 1508598). Particulars: patient-derived ovarian cancer cells, CellTiter-Glo viability, 144 h; at 0.313 µM; OCI-P5x cells; without rucaparib; stronger effect = lower value.
Consider `COc1cccc2c1C(=O)c1c(O)c3c(c(O)c1C2=O)C[C@@](O)(C(C)=O)C[C@H]3O[C@H]1C[C@H](N)[C@H](O)[C@H](C)O1`, for which the viability was 10.5% (active).

For the compound `CCOc1ccc(Cc2cc([C@@H]3O[C@H](CO)[C@@H](O)[C@H](O)[C@@H]3O)ccc2Cl)cc1`, the viability is 105% (inactive).

As for `CC(=O)[C@]1(O)Cc2c(O)c3c(c(O)c2[C@H](O[C@H]2C[C@H](N)[C@H](O)[C@H](C)O2)C1)C(=O)c1ccccc1C3=O`, the viability was 7.09% (active).

For the compound `CCC1=CC2CN(C1)Cc1c([nH]c3ccccc13)[C@@](C(=O)OC)(c1cc3c(cc1OC)N(C)[C@H]1[C@@](O)(C(=O)OC)[C@H](OC(C)=O)[C@]4(CC)C=CCN5CC[C@@]31[C@H]54)C2` (some centres not stated), the viability was 12.6% (active).

For the compound `CC(=O)O[C@H]1C(=O)[C@@]2(C)C([C@H](OC(=O)c3ccccc3)[C@]3(O)C[C@H](OC(=O)[C@H](O)[C@@H](NC(=O)c4ccccc4)c4ccccc4)C(C)=C1C3(C)C)[C@]1(OC(C)=O)CO[C@@H]1C[C@H]2O` (some centres not stated), the viability was 18.2% (active).

For the compound `CO[C@H]1C[C@H]2CC[C@@H](C)[C@@](O)(O2)C(=O)C(=O)N2CCCC[C@H]2C(=O)O[C@H]([C@H](C)C[C@@H]2CC[C@H](OC(=O)C(C)(CO)CO)[C@H](OC)C2)CC(=O)[C@H](C)/C=C(\C)[C@@H](O)[C@@H](OC)C(=O)[C@H](C)C[C@H](C)/C=C/C=C/C=C/1C`, the viability was 57.7% (active).

As for `CO[C@H]1/C=C\C=C(\C)C(=O)NC2=CC(=O)C(NCCN(C)C)=C(C[C@@H](C)C[C@H](OC)[C@H](O)[C@@H](C)/C=C(\C)[C@@H]1OC(N)=O)C2=O`, the viability was 5.68% (active).

Turning to `CC(C)(C(=O)NCC(F)(F)C(F)(F)F)C(=O)N[C@H]1C(=O)Nc2ccccc2-c2ccccc21`, the viability is 85.2% (active).

For `CC1(C)O[C@@H]2C[C@H]3[C@@H]4CCC5=CC(=O)C=C[C@]5(C)[C@]4(F)[C@H](O)C[C@]3(C)[C@@]2(C(=O)CO)O1`, the viability is 106% (inactive).

The assay is the same for the next values; noted with them: patient-derived ovarian cancer cells, CellTiter-Glo viability, 144 h; at 1.25 µM; OCI-C5x cells; with rucaparib 10 µM; stronger effect = lower value; 100% = cells with rucaparib alone.
With `N[C@@H]1CCCN(c2c(/C=C3\SC(=O)NC3=O)cccc2-c2ccccc2)C1`, the viability was 93.8% (active).

As for `C[C@@H]1C[C@H]2[C@@H]3CCC4=CC(=O)C=C[C@]4(C)[C@]3(F)[C@H](O)C[C@]2(C)[C@]1(O)C(=O)CO`, the viability is 109% (inactive).

Consider `Cc1cc2c(C(=O)NC[C@H](C)c3ccccc3)c(O)c(O)cc2c(O)c1-c1c(C)cc2c(C(=O)NC[C@H](C)c3ccccc3)c(O)c(O)cc2c1O`, for which the viability was 123% (inactive).

Regarding `Nc1nc(F)nc2c1ncn2[C@H]1O[C@H](CO)[C@@H](O)[C@@H]1O`, the viability is 80.7% (active).

Turning to `COc1cccc2c1C(=O)c1c(O)c3c(c(O)c1C2=O)C[C@@](O)(C(=O)CO)C[C@H]3O[C@H]1C[C@H](N)[C@@H](O)[C@H](C)O1`, the viability is 15.6% (active).

Consider `C=C1/C(=C/C=C2\CCC[C@@]3(C)[C@H]2CC[C@H]3[C@H](C)/C=C/[C@@H](C)C(C)C)C[C@H](O)C[C@@H]1O`, for which the viability is 101% (inactive).

Regarding `CO[C@H]1C[C@H]2CC[C@@H](C)[C@@](O)(O2)C(=O)C(=O)N2CCCC[C@H]2C(=O)O[C@H]([C@H](C)C[C@@H]2CC[C@H](OP(C)(C)=O)[C@H](OC)C2)CC(=O)[C@H](C)/C=C(\C)[C@@H](O)[C@@H](OC)C(=O)[C@H](C)C[C@H](C)/C=C/C=C/C=C/1C`, the viability is 104% (inactive).

In the case of `C=CCNC1=C2C[C@@H](C)C[C@H](OC)[C@H](O)[C@@H](C)/C=C(\C)[C@H](OC(N)=O)[C@@H](OC)/C=C\C=C(\C)C(=O)NC(=CC1=O)C2=O`, the viability was 28.6% (active).

Regarding `CC[C@]1(O)C[C@@H]2CN(CCc3c([nH]c4ccccc34)[C@@](C(=O)OC)(c3cc4c(cc3OC)N(C=O)[C@@H]3C45CCN4CC=C[C@](CC)([C@H]45)[C@H](OC(C)=O)[C@]3(O)C(=O)OC)C2)C1` (some centres not stated), the viability was 34.8% (active).

On to `COc1cccc2c1C(=O)c1c(O)c3c(c(O)c1C2=O)C[C@@](O)(C(C)=O)C[C@H]3O[C@H]1C[C@H](N)[C@H](O)[C@H](C)O1`, for which the viability was 2.76% (active).

`CCOc1ccc(Cc2cc([C@@H]3O[C@H](CO)[C@@H](O)[C@H](O)[C@@H]3O)ccc2Cl)cc1`: the viability is 111% (inactive).

As for `CC(=O)[C@]1(O)Cc2c(O)c3c(c(O)c2[C@H](O[C@H]2C[C@H](N)[C@H](O)[C@H](C)O2)C1)C(=O)c1ccccc1C3=O`, the viability was 1.52% (active).

`CCC1=CC2CN(C1)Cc1c([nH]c3ccccc13)[C@@](C(=O)OC)(c1cc3c(cc1OC)N(C)[C@H]1[C@@](O)(C(=O)OC)[C@H](OC(C)=O)[C@]4(CC)C=CCN5CC[C@@]31[C@H]54)C2` (some centres not stated): the viability was 39.7% (active).

Usually viability stands for a read-out of living cells in per cent, often relative to untreated cells.
